USP30 block = human USP30 deubiquitinase inhibition; Q70CQ3; purified USP30, Ub-rhodamine cleavage fluorescence; inhibition, % at 25 µM; actives 5.3% (n = 47,000)
USP17 inh = human USP17-like deubiquitinase inhibition. purified USP17, Ub-rhodamine cleavage fluorescence, 3 h. actives 6.5% (n = 47,000). inhibition, % at 50 µM
USP28 inh = inhibitors of human USP28 deubiquitinase. Q96RU2. purified USP28, Ub-rhodamine cleavage fluorescence, 30 min. inhibition, % at 25 µM. actives 3% (n = 47,000)
USP10 inh = blocks human USP10 ubiquitin-rhodamine cleavage; inhibition, % at 20 µM; purified USP10, Ub-rhodamine fluorescence, 60 min; AID 1645856; actives 1.1% (n = 47,000)
USP8 block = human USP8 deubiquitinase inhibition; P40818; purified USP8, Ub-rhodamine cleavage fluorescence, 30 min; inhibition, % at 20 µM; actives 4.2% (n = 47,000); AID 1645853
Each line names hits and unclear results; the compound was inactive in the other large screens. Most compounds without a hit are left out; they make up all but 13% or so of the library. Cut-off read from the data, not from the text of the source: active = inhibition above about 30%; inactive = the rest.

Cc1cccc(NC(=O)c2c(-c3ccc(C(C)C)cc3)c3c4n(c(-c5ccccc5)cn24)CCCC3)c1	none
Cc1cc(=O)n(CC(=O)Nc2ccccc2F)c(Nc2ccc(F)cc2)n1	USP30 block 83, USP17 inh 44, USP28 inh 39
COc1ccc(-n2nc(C(=O)Nc3ccc(OC)cc3OC)cc2-c2cccnc2)cc1	none
COc1ccc(CC(=O)Nc2cccc(-c3cn4cccnc4n3)c2)cc1	USP17 inh 31.0
CC(C)CCNC(=O)CSc1nc(-c2cccc(Cl)c2)nc2cc(=O)[nH]n12	USP17 inh 42
CC1CCCCN1c1nc(F)c2c(c1F)S(=O)(=O)CCN2Cc1cccnc1 (stereo not drawn)	USP17 inh 35.4, USP8 block 69.8
COc1ccc(CCNC(=O)c2sc(NC3CC3)nc2C)cc1	none
O=C1Nc2ccc(S(=O)(=O)NCCCO)c3cccc1c23	none
COc1ccc(CNC(=O)CCn2c(=O)c3sccc3n(Cc3ccccc3C#N)c2=O)cc1	USP30 block 56, USP17 inh 55
O=C(Nc1ccccc1Cl)N(CCN1CCOCC1)Cc1cc2cc3c(cc2[nH]c1=O)OCCO3	none
Cn1c(CC2CCN(C(=O)c3cccc(C(F)(F)F)c3)C2)nc2cccnc21 (stereo not drawn)	none
O=C1COc2ccccc2C(=O)N1Cc1ccccc1F	none
O=c1[nH]c(NC2CCN(Cc3nnnn3Cc3ccc4c(c3)OCO4)CC2)nc2c1CCCC2	USP30 block 38
O=C(Nc1ccc(F)cc1F)NC1Cc2ccccc2C1	USP30 block 65.7
O=C(Nc1cccc(C(F)(F)F)c1)N1CCCn2c(nc3ccccc32)C1	USP30 block 78.7, USP17 inh 36.9, USP28 inh 31.5
COc1ccc(C(=O)Nc2cccn3nc(C4CC4)nc23)cc1	none
O=C(O)CCC(=O)Nc1cccc(-c2nnc(-c3ccccc3)o2)c1	USP30 block 33.0
NC(N)=NCCC(=O)N1CCn2nc(-c3ccc4ccccc4c3)cc2C1	USP30 block 40.1, USP28 inh 44.5
O=C(NCCc1ccc(F)cc1)c1cccc(N2C(=O)CCS2(=O)=O)c1	USP30 block 36.7
O=C1NC2(CCCCCC2)C(=O)N1Cc1nc(-c2ccc(Cl)cc2)no1	USP17 inh 39.5
COc1ccc(-n2nc(C)c3c2NC(=O)CC3C(=O)c2ccc3c(c2)OCO3)cc1 (stereo not drawn)	USP30 block 38.9
c1ccc(Cc2nn3c(-c4cccnc4)nnc3c3ccccc23)cc1	USP17 inh 62
O=C(CCn1c(=O)c2sccc2n(Cc2ccc([N+](=O)[O-])cc2)c1=O)NCc1ccccc1	USP30 block 50, USP17 inh 52, USP10 inh 39, USP8 block 61
Cc1cc(C)cc(C(=O)N2CCN(c3ncnc4c3nnn4Cc3ccccc3)CC2)c1	none (no result: USP17 inh)
CC(=O)N[C@@]12CCN(Cc3cnn(-c4ccc(F)cc4)c3)C[C@@H]1CN(C(C)=O)C2	none
Cc1ccc(-c2cnc(C3CC3)o2)cc1S(=O)(=O)Nc1ccc(F)c(Cl)c1	USP17 inh 65.9, USP10 inh 39.1
O=C(NCc1ccccn1)c1nc(-c2ccc3cc[nH]c3c2)no1	none
COc1cc(OC)c(NC(=O)c2cc(-c3ccccn3)n[nH]2)cc1Cl	USP10 inh 40, USP8 block 89
Cc1ccc(NC(=O)C2CCN(S(C)(=O)=O)c3ccccc3O2)c(C)c1 (stereo not drawn)	none
O=C(CSc1nnc2n1CCN2c1ccccc1)Nc1ccc(OC(F)(F)F)cc1	none
O=C(c1ccncc1)N1CCC2(C1)c1ccccc1S(=O)(=O)N2CC1CC1 (stereo not drawn)	none
Cn1cc(CN[C@H]2[C@H](O)[C@H](O)C[C@@H]2c2ccccc2)cn1	none
O=C(Nc1ccccc1)N1CCCn2c(nc3ccccc32)C1	none
CCCCNC(=O)C1CCN(c2ccc(N3CCCCC3)nn2)CC1	none
COc1cccc(-n2c(=O)c(C(=O)NCc3ccccc3)c(O)c3cccnc32)c1	USP8 block 80.1
O=C(Nc1ccc(N2CCCCC2)cc1)c1cccc(N2C(=O)CCS2(=O)=O)c1	USP8 block 43.3
Fc1ccccc1-c1nc2c3cnn(-c4ccccc4)c3ncn2n1	none
Cc1cc(=O)n(CC(=O)Nc2ccccc2)c(Nc2ccc(F)cc2)n1	USP30 block 63, USP17 inh 69, USP28 inh 43
Cc1ccc(C)c(NS(=O)(=O)c2cc(-c3cnc(C4CC4)o3)ccc2C)c1	USP17 inh 51.9
c1ccc(-c2nc(N3CCCC3)cc(N3CCOCC3)n2)cc1	none
COCc1cc(C)nc2sc3c(c12)NC(c1ccc(NC(C)=O)cc1)N(Cc1ccccc1)C3=O (stereo not drawn)	USP30 block 71.7, USP17 inh 53.0
CC(C)CCN1C(=O)C2C(C(=O)Nc3ccc(Oc4ccccc4)cc3)C3C=CC2(O3)C1C(=O)NC1CCCCC1 (stereo not drawn)	USP30 block 63, USP8 block 31 (no result: USP17 inh)
Cc1ccc(C)c(COC(=O)C23CCC(=O)N2c2ccccc2S3)c1 (stereo not drawn)	none
Cc1ccccc1NC(=O)C(C)c1c(C)n[nH]c1C (stereo not drawn)	none
CC1(c2ccc3c(c2)CCC3)NC(=O)N(Cc2cc(=O)n3ccsc3n2)C1=O (stereo not drawn)	USP17 inh 33
O=S1(=O)CCC(S(=O)(=O)Nc2ccc(OCc3ccc(Cl)cc3)cc2)C1 (stereo not drawn)	USP17 inh 35, USP8 block 57
CCc1nc2c(NC(=O)NC3CCCCC3)cccn2n1	USP8 block 31.9
Cc1ccc(CNC(=O)Cn2c(N3CCCC3)nc(C)cc2=O)cc1	none
Cc1[nH]ncc1C(=O)N1CCCC(c2cccc(-n3ccnc3C)n2)C1 (stereo not drawn)	USP17 inh 40
COC(=O)c1cccc2nc([C@H]3CCN(C4CCN(C)CC4)C3)oc12	none
Cn1c(=O)n(CC(=O)NCc2cccc(F)c2)c2cccnc21	none (no result: USP30 block, USP28 inh)
CC(C)C1Cc2c(sc3nc(SCC(=O)NC(c4ccccc4)c4ccccc4)nc(N)c23)CO1 (stereo not drawn)	none
N#Cc1cccc(NC(=O)N2CCc3nc4ccccc4n3CC2)c1	USP30 block 32.7
COc1ccccc1Nc1ncc(C(=O)Nc2ccc3c(c2)OCO3)c2ccccc12	none
Cc1cccc(Nc2nc(C)cc(=O)n2CC(=O)Nc2ccccc2)c1	USP30 block 30
O=C(COC(=O)C(c1ccccc1)c1ccccc1)NCc1ccccc1	USP30 block 33.7
O=C(Cc1c[nH]c2ncccc12)N1CCCCC1	none
CC(C)NC(=O)C1C2C(=O)Nc3ccccc3C(=O)C21C (stereo not drawn)	none (no result: USP30 block, USP28 inh)

Assay outcomes: PubChem BioAssay, Buhrlage Lab, Dana-Farber Cancer Institute and Novartis Institutes for BioMedical Research (Cambridge, Mass)
